# The supplement of paper PMC11417369
# ± gives the standard deviation of the averaged measurements. The full ranking holds about 25,000 sequences; the median of “ln(normalized median fluorescence intensity)” is about 10, and the highest 2% start at about 12. The full list was thinned out, with the highest values kept by preference.
# Test system: PfAP2-G AP2 domain (GST-tagged)
# Assay: gcPBM binding intensity (ln(normalized median fluorescence intensity)); higher = stronger DNA binding
# Summary of the method: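 GST-tagged P. falciparum DNA-binding domains produced in E. coli were incubated for 1 h on an Agilent 4 × 180k array of primer-extended double-stranded 36-bp intergenic genomic probes with negative controls. Binding intensity is the highest Masliner-normalised natural-log median intensity across replicate spots of either probe orientation, with bound protein detected by Alexa488 anti-GST antibody at 488 nm.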
row,Sequence,gcPBM binding intensity (ln)
1,TTTTTTAATAAATGGTGTACATATTTTTTTTATACT [XGTACX_site8584],11.8 ± 0.87
2,TTTATACACAAAAAATGTACATATATATAATGAATT [XGTACX_site1195],11.2 ± 0.72
3,TATAATGAACATATGTGTACATATATTTTTTAAATT [XGTACX_site8736],11.4 ± 0.72
4,ATATATATATATATATGTACGTAAACAAAAATTTAT [XGTACX_site6780],11.4 ± 0.91
5,AGTTATTTTAAATGTAGTACACAAAAGAAATATTAA [XGTACX_site4092],11.6 ± 0.94
6,AAAGTAAAAACACATACATGCATATACACATATAAC [TGCATGCA_site341],9.9 ± 0.12
7,ATAAAAATAAATAAATGTACATATATATATATATAT [XGTACX_site1277],11.1 ± 0.58
8,TATATATAAGCGTGTACACATTCTGAGTGTTGTATA [CACACA_site4502],11.7 ± 1.1
9,TAAATAGATGTTTTATGTACGTATAAATAAAAAAAA [XGTACX_site3412],11.7 ± 0.88
10,AAAAGTGTATGTAGGTGTACTTTTTATTTCTTCTTT [XGTACX_site8819],11.6 ± 0.98
11,ATACACATAACATATATATATATATATATATATATC [CACACA_negctrl_site278],9.73 ± 0.057
12,TTTTTTGCTAAGTGTACACAAATGTTTATTAATTTA [CACACA_site5859],11.7 ± 1
13,CCATTTATTATTTGGGGTACATTTAATTAATATTTT [XGTACX_site5940],11.5 ± 1
14,AAATATATATTCATGTGTACACACAAAAAAAAATAA [XGTACX_site4552],11.6 ± 0.84
15,ATATATACCTATATTACACACTTCTTATTCTAAGAA [CACACA_site7421],9.865 ± 0.092
16,TCTTCACCACGTGGAAGTACATAAAAAGATACACAA [XGTACX_site4747],11.4 ± 0.93
17,TGTTATATTTGTGCGTGTACACATTTGAAAAAATAT [XGTACX_site3796],11.8 ± 1.1
18,AACACTACATAAAACTGTACAATAGTATTTTATTAT [XGTACX_site996],10.9 ± 0.49
19,ATTGATAAATTAACTAGTACACATATAAATATATTA [XGTACX_site2325],11.3 ± 0.93
20,TATACGCATATTTTTACACACATATTTTTTCATATA [CACACA_site2546],10.02 ± 0.049
21,TATTTATACTAATATGCATGTAATCGAAATACAGCT [TGCATGCA_site457],9.685 ± 0.078
22,CACAAAAGTAAGCACGCACACACAACATGAAATAAA [CACACA_site7938],10.4 ± 0.18
23,TCAATATAAATTAGTTGTACAGTTTTTTTTAATTAT [XGTACX_site6358],11.5 ± 0.92
24,AAAAATAAATATATATGTACACATATGTATACAATA [XGTACX_site4692],11.6 ± 0.97

row,Sequence,gcPBM binding intensity (ln)
1,AAAAATGAGTGACACACACACATATAAATATAAATA [CACACA_site7115],10.1 ± 0.25
2,TATATTTTTATATTTTGTACATATAGTAAATATAAA [XGTACX_site4768],10.8 ± 0.51
3,GATATAATTATGTGTACACAATTTTTTTTTTTTTTT [CACACA_site4501],11.7 ± 0.87
4,GTTAAAATAATATGGTGTACAAATATATAAGTTCAT [XGTACX_site3262],11.4 ± 0.79
5,ACCATACATACATACACACACACACGCATATTTATA [CACACA_site7386],10.4 ± 0.28
6,TCATATTCCAAGTGTACACATAAATCCCTAATAACA [CACACA_site5167],11.7 ± 0.94
7,TATCCTAACTTTAGATGTACACAAATAAAAAAAAAA [XGTACX_site4491],11.7 ± 0.91
8,TAGTTTTCTTAAAGATGTACTTATTAAAAATAAACT [XGTACX_site1001],11.3 ± 1.1
9,GGTGCACCCATATACACACACAAATACAATGATAAA [CACACA_site1132],10.6 ± 0.76
10,ATATTGTAAGTAAACACACACACATATATATGTATA [CACACA_site8124],9.955 ± 0.035
11,TATGTTCCGAAGGTTGTACACACATAGAAATATACA [CACACA_site9285],11.6 ± 0.8
12,CTATTTTGGATGTGTACACATATATATATTTATATT [CACACA_site5706],11.7 ± 0.85
13,TATATTTATAGGTACACACACACATATAAATAAATA [CACACA_site6345],11.3 ± 0.98
14,TAAAAAAAAACATATACACACAAAAACGTACACATA [CACACA_site1354],11.8 ± 1.1
15,TAAAAATGGGTATGTACACACTTTATTTTTAATACA [CACACA_site5404],11.5 ± 0.92
16,ATATACACACAAAAACGTACACATATATATATGTAT [XGTACX_site2673],11.7 ± 0.86
17,GATATTTTTTTCGAAAGTACAAAAAAAAATATTTCC [XGTACX_site4389],11 ± 0.72
18,AAAAAAGAAAAAAGGACACACATAAATATACTCACG [CACACA_site2904],11.2 ± 0.91
19,TTATATATTTTTAGGTGTACTTTTTTTTTTTTTTTT [XGTACX_site8164],11.7 ± 0.91
20,AAAACTATATTAATGTGTACACATCAAAATATTAAT [XGTACX_site6767],11.6 ± 0.84
21,TATAATTTATAAGTAGTGCATTTCTTTTCATTTTTA,10.03 ± 0.057
22,ATTTATTTTCTGTGTACACATATGTTGGGTATTTTA [CACACA_site5902],11.7 ± 0.96
23,AATACAATATAAAGGTGTACATATATATATATATAT [XGTACX_site68],11.4 ± 0.9
24,TTAAAAGATATTACATGTACATATTCAATATATGTA [XGTACX_site5895],11.1 ± 0.69

row,Sequence,gcPBM binding intensity (ln)
1,ACAAAATTTACAAAATGTACAAAGTATGTGTTTTAT [XGTACX_site6462],10.7 ± 0.36
2,TATGTATGCCTGTTTTGTACTTAAGAAAATGTTGCT [XGTACX_site8443],11 ± 0.57
3,ATGTAGGTTAATTATTGTACGTAGGGGGTGTATATT [XGTACX_site3973],11.8 ± 1.2
4,ATAAATAAGATACGTACACACATATACAAAATATAC [CACACA_site3661],11.5 ± 0.95
5,TAAAAAAAAATAAAAAGTACATATATATATATATAT [XGTACX_site1155],11.1 ± 0.86
6,AATGTTAAAAATGAAAGTACATGGAATTTATTATTT [XGTACX_site4095],11 ± 0.56
7,TTAATATTTTGATGTGTACACATTAAAATAGTTTTA [CACACA_site5712],11.8 ± 0.89
8,GTCTGCATATGGATACGTACACATATATATTAATGT [XGTACX_site2260],11.7 ± 0.91
9,ATTATTAAAATGATATGTACGCACATAATATACATA [XGTACX_site3236],11.6 ± 0.94
10,ATAATAAACATATATGTACACACATATACATATATA [CACACA_site8924],11.3 ± 0.94
11,ATATATACCTAAGACACACACATATAGATTTATATA [CACACA_site6498],9.97 ± 0.028
12,ATAACACAAAAAGGGGGTACAATAAAAAAAAAAAAA [XGTACX_site1652],11.5 ± 0.98
13,TTCAGTGTATACATATGTACATATATATATATATAT [XGTACX_site1621],11.3 ± 0.56
14,GATTATATATGAAAATGTACAAATATATATATATAT [XGTACX_site5963],10.8 ± 0.28
15,AATAAATTATTATGTACACACATAATAGTATATATA [CACACA_site1820],11.4 ± 0.85
16,AAAGAATTTGCATATACACACAAAAAAATATATACA [CACACA_site386],10.03 ± 0.035
17,AAGTATAAAAAAAGGCGTACAAAAAAAAAAAAAAAA [XGTACX_site7309],11.7 ± 0.9
18,AAAAAAAAAAAAAAAACACACATATATGTATATATA [CACACA_site3276],10 ± 0.27
19,TAGTATTATTTTTTTTGTACATATAAATGTAAAATA [XGTACX_site5282],11 ± 0.71
20,ACATCATTTTTATGTACACACACATATACGTTGAAT [CACACA_site5095],11.6 ± 0.98
21,GTTACAGAGAATGTTGTGCACATATCAATAATATAT [GTGCAC_site9671],10.5 ± 0.28
22,CCAATAATATATAGAAGTACAGAAAAAAAAAAAAAA [XGTACX_site2049],11.5 ± 1.1
23,TTTTTATTTATATGATACTTATATATATATATATAT [CACACA_negctrl_site462],10.2 ± 0.35
24,TACATATTTTTTATGTGTACATATTTTTTATGTGTA [XGTACX_site443],11.4 ± 0.76

row,Sequence,gcPBM binding intensity (ln)
1,TTATGCATAAAAGGTGGTACTCCGTATATACATTCT [XGTACX_site4354],11.4 ± 0.65
2,ATTTTTCTAAAATACTGTACAAAGGTGCATAAAAAG [XGTACX_site4425],11 ± 0.64
3,GACATATTCCCCCCCACACACACACCCACATACATA [CACACA_site2302],11.8 ± 0.71
4,AAGAAATAAAAAGAATGTACACAATATGTATTATAA [XGTACX_site4733],11.5 ± 0.69
5,GTTAAGAATATATAATGTACTTATTTTAATATAGTA [XGTACX_site6088],11.1 ± 0.84
6,GTATATTTCTTTAAATGTACACATTTTTTTAAAGAG [XGTACX_site1225],11.4 ± 0.98
7,CGAATATATTCTAGACGTACTATATAATATATATAT [XGTACX_site4953],11.1 ± 0.69
8,CCGTATTCAAAAAGGAGTACACAATTATATGTTATA [XGTACX_site641],11.7 ± 1
9,TAAAAATGTGGACACACACACATATTTATATTTAAT [CACACA_site6827],11.4 ± 0.72
10,ATATCGAAAATTTGGTGTACATTTTTATTTGTTCAA [XGTACX_site3094],11.5 ± 0.93
11,ATGTGTATATATTATTGTACATATATATATATATAT [XGTACX_site4627],11.2 ± 0.82
12,AAAGAAAATAGGTGTACACATAATAAATACAGCTAT [CACACA_site5917],11.7 ± 1.1
13,TTTTTAATATATAAAGATAATAATAAATAAAATTCA [CACACA_negctrl_site657],9.46 ± 0.12
14,TTTCTTGGGAGACATGCATGTACCAGAACAAAATAA [TGCATGCA_site272],10.9 ± 0.64
15,AATTTACACGTACGTGTACACACAAAAATATGTTTT [CACACA_site8242],11.8 ± 1
16,ATGTGATAGAAGTACACACACATATGTATTTATAAT [CACACA_site5075],11.7 ± 1.1
17,GTATGTATGTATGTATGTACGTATGTATGTATATAT [XGTACX_site3369],11.6 ± 0.98
18,TTGGGCATAATGTCATGTACACAAATAATTCTTTAT [XGTACX_site861],11.5 ± 1
19,TTATAGTAATAATAATGTACATTTATACACATATAT [XGTACX_site1965],10.9 ± 0.47
20,GAATAAATAAGATACGTACACACATATACAAAATAT [CACACA_site3660],11.7 ± 1.1
21,TAAAATAATACAAAATGTACAAAATTTACAAAATGT [XGTACX_site3541],10.5 ± 0.28
